Laboratory results as given in paper PMC5540273 (PLoS ONE, 2017).

Key:
Conditions in all cases: concentration: 1 μM, replicates: in singlicate; n = 1
PIP5K1A = system: PIP5K1A
PIP5K1C = system: PIP5K1C
PIP5K2B = system: PIP5K2B
PIP5K2C = system: T1, PIP5K2C
T1 construct: gene PIP4K2C

PKAC-alpha = system: T2, PKAC-alpha
T2 construct: gene PRKACA

PKAC-beta = system: T3, PKAC-beta
T3 construct: gene PRKACB

PKMYT1 = system: PKMYT1
PKN1 = system: PKN1
PKN2 = system: PKN2
PLK1 = system: PLK1
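Also: KINOMEscan kinase panel screen.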

Row | Structure (SMILES) | %Inh (PIP5K1A) | %Inh (PIP5K1C) | %Inh (PIP5K2B) | %Inh (PIP5K2C) | %Inh (PKAC-alpha) | %Inh (PKAC-beta) | %Inh (PKMYT1) | %Inh (PKN1) | %Inh (PKN2) | %Inh (PLK1)
1 | Nc1ncnc2scc(-c3ccc(NC(=O)Cc4cc(F)ccc4F)cc3)c12.O=C(O)C(F)(F)F [SB-731254-M] | 0% | 0% | 0% | 0% | 13% | 15% | 23% | 4% | 26% | 9%
2 | Cn1cc(-c2cnc(N)c3c(-c4ccc5c(c4)CCN5C(=O)Cc4ccccc4)csc23)cn1 [GSK2593074] | 0% | 0% | 1% | 0% | 9% | 0% | 8% | 0% | 7% | 0%
3 | Cc1cc(-c2ccnc(Nc3cccc(C#N)c3)n2)cc(C)c1O [GSK1440913] | 11% | 70% | 61% | 94.9% | 3% | 0% | 6% | 0% | 14% | 0%
4 | CN(C)c1ncnc2nc[nH]c12 [SKF-31736] | 0% | 0% | 0% | 10% | 0% | 0% | 4% | 0% | 1% | 12%
5 | COc1cccc(-c2nc(-c3ccccc3)[nH]c2-c2ccncc2)c1 [SB-610250] | 0% | 38% | 39% | 8% | 0% | 0% | 0% | 0% | 0% | 0%
6 | Cc1ccccc1CC(=O)N1CCc2cc(-c3cn(C)c4ncnc(N)c34)ccc21 [GSK2603346] | 0% | 15% | 0% | 5% | 0% | 0% | 0% | 15% | 20% | 0%
7 | Cc1ccc(C)c(NC(=O)Nc2ccc(C)c(-c3ccc(C(=O)Nc4ccncc4)cc3)c2)c1 [GSK1398473] | 0% | 0% | 8% | 2% | 27% | 20% | 17% | 26% | 0% | 0%
8 | COC(=O)Nc1nc2ccc(Oc3ccc(CC(=O)Nc4cc(C(F)(F)F)ccc4F)cc3)cc2[nH]1 [GW680903] | 7% | 37% | 2% | 31% | 0% | 0% | 0% | 0% | 0% | 0%
9 | CN(C)CCOc1ccc(-c2cc(-c3ccc(Cl)c(O)c3)c(-c3ccncc3)[nH]2)cc1.Cl.Cl [SB-684387] | 45% | 54% | 7% | 20% | 33% | 10% | 0% | 39% | 0% | 3%
